Records with an inconclusive call do not appear. The source made the active and inactive calls. No rule for the calls is given here.
Target: Beta-2 adrenergic receptor (Homo sapiens) (UniProt P07550)
Assay: qHTS for antagonists of the Thyroid Stimulation Hormone Receptor: Hit Validation with Beta-2 Adrenergic Receptor
Settings: B2AR-expressing cells, cAMP HTRF, antagonist counterscreen; active compounds read high
Excerpt: The thyroid-stimulating hormone receptor (TSHR) is a member of the 7 trans-membrane-spanning receptor (7TMR) family of cell surface receptors. TSHR-mediated hyperthyroidism is important in thyroid pathology. The development of small molecule antagonists of TSHR may lead to therapeutic approaches for TSHR-mediated hyperthyroidism caused by constitutively activating mutations or stimulating auto-antibodies associated with Graves' disease. Graves' disease is the leading cause of hyperthyroidism and is caused by autoantibodies that stimulate TSHR (TsAbs) causing thyroid growth and unregulated overproduction of thyroid hormones and existing treatments have liabilities (agranulocytosis). In addition, TSHRs are known to be expressed in multiple extrathyroidal tissues including bone, brain, kidney, testis, fat and cells of the immune system but the role of the TSHR in these tissues is not clear. Therefore, TSHR antagonists/inverse agonists could be used as probes of extrathyroidal TSHR function. Finally, TSHR inverse agonists, which are a subclass of antagonists that inhibit agonist-independent (or basal or constitutive) TSHR signaling, could be used to inhibit TSH-independent signaling in patients with recurrent or metastatic thyroid cancer who are receiving thyroid hormone to suppress TSH. In collaboration between scientist from the NCGC and the NIDDK, a miniaturized HTRF high-throughput screen was developed. It's a cell based assay, where an anti cAMP antibody contains a fluorescent cryptate tag (excitation 337 nm; emission 620 nm) and the acceptor is cAMP-d2 (excitation 620 nm; emission 665 nm). When antibody and cAMP-d2 interact and are excited by a 337 nm light, a FRET occurs resulting in emission at 665 nm. The assay is competition between cAMP-d2 and cAMP (from the cell lysate). The homogeneous protocol allows for one step dispense after stimulation that is automation friendly. This is a hit validation assay in a counterscreen using beta-2 adrenergic receptor, a closely related hormone receptor NIH Chemical Genomics Center [NCGC] NIH Molecular Libraries Probe Centers Network [MLPCN] Grant: MH090855 Assay Provider: Marvin Gershengorn, NIDDK
An anti cAMP antibody contains a fluorescent cryptate tag (excitation 337 nm; emission 620 nm) and the acceptor is cAMP-d2 (excitation 620 nm; emission 665 nm). When antibody and cAMP-d2 interact and are excited by a 337 nm light, a FRET occurs resulting in emission at 665 nm. The assay is competition between cAMP-d2 and cAMP (from the cell lysate). The homogeneous protocol allows for one step dispense after stimulation that is automation friendly.

Beta-2 adrenergic receptor (Homo sapiens), sequence (P07550 whole entry, looked up): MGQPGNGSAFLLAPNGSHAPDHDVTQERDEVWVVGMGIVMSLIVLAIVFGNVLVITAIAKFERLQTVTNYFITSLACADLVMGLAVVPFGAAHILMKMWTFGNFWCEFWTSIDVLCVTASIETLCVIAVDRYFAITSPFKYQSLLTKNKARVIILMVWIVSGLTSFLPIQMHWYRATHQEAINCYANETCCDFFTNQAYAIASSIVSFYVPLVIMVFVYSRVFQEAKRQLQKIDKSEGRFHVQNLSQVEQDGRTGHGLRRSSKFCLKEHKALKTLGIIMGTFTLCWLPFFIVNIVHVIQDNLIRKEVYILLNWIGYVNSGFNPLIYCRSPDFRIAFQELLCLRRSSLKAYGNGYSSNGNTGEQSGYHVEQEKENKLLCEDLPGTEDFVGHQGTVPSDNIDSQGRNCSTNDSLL

Q: For COc1ccc(-c2csc(/C(C#N)=C\c3ccc(O)c([N+](=O)[O-])c3)n2)cc1OC, which max inhibition is on record?
A: Its max inhibition is 94.4% (active).

Q: How did the max inhibition turn out when O=C(COc1cccc2ccccc12)Nc1ccc(Cl)cc1C(=O)O was run?
A: Its max inhibition is 85.8% (active).

Q: For CCSC1=NSC2=NC(=O)/C(=C\c3coc4ccccc4c3=O)C(=N)N12, which max inhibition is on record?
A: Its max inhibition is 96.6% (active).

Q: How did the max inhibition turn out when Cc1ccc(-n2[nH]c(C)c(/C=N/Nc3ccc([N+](=O)[O-])cc3[N+](=O)[O-])c2=O)cc1C was run?
A: Its max inhibition is 88.7% (active).

Q: How did the max inhibition turn out when O=C1/C(=C\c2cc([N+](=O)[O-])ccc2O)SC(=S)N1Cc1ccc(Cl)cc1 was run?
A: The max inhibition was 90.7% (active).

Q: For O=c1cc(C(F)(F)F)[nH]c2c(C(F)(F)F)cccc12, which max inhibition is on record?
A: The max inhibition was 88.6% (active).

Q: Which max inhibition does the source give for O=S(=O)(Nc1cc(Cl)ccc1-n1cncn1)c1cc(Br)ccc1Br here?
A: The max inhibition was 72.6% (active).

Q: CC(=O)Oc1c(C)cc(Cl)cc1C(=O)Nc1ccc([N+](=O)[O-])cc1Cl was tested. Which max inhibition did it give?
A: Its max inhibition is 82.9% (active).

Q: For O=C(Nc1nc(-c2ccccc2)cs1)c1ccccc1NS(=O)(=O)c1ccc(F)cc1, which max inhibition is on record?
A: Its max inhibition is 96% (active).

Q: For O=C(Nc1ccc(Oc2ccc(Cl)cc2)c(Cl)c1)c1cc(I)cc(I)c1O, which max inhibition is on record?
A: The max inhibition was 91.3% (active).

Q: With CCn1nc([N+](=O)[O-])c(C(C#N)c2nc3cc(C(F)(F)F)ccc3s2)c(Cl)c1=O (centres undefined) as the compound, how does the max inhibition read?
A: Its max inhibition is 94.3% (active).

Q: How did the max inhibition turn out when COc1ccc(OCC(=O)NC(=S)Nc2ccc(N3CCOCC3)c(Cl)c2)cc1 was run?
A: The max inhibition was 89.7% (active).

Q: For Oc1c(Cl)cc(Cl)c(Cl)c1Cc1c(O)c(Cl)cc(Cl)c1Cl, which max inhibition is on record?
A: Its max inhibition is 96.4% (active).

Q: Which max inhibition does the source give for O=C1NC(=S)S/C1=C\c1ccc(SCc2ccccc2)o1 here?
A: Its max inhibition is 92.6% (active).
